Laboratory results reported in PubChem BioAssay (NCI).
Compounds without any hit were thinned out: in the full panel of roughly 83,000, 20% have a hit.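 For each line, cells grew in 96-well plates with the test compound present at a single concentration for 48 hours.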 Active and inactive are the calls of the source. The calls were made as follows: active = growth percent below 10; inactive = the rest.

How the values were obtained:
Assay in all cases: NCI-60 one-dose screen, 48 h (100 = growth as untreated, 0 = no growth, -100 = all killed)
Details in all cases: 10 µM unless noted
DU-145 prostate = test system: DU-145 prostate
K-562 leukemia = test system: K-562 leukemia
MALME-3M melanoma = test system: MALME-3M melanoma
MDA-MB-231 breast = test system: MDA-MB-231 breast
SF-268 CNS = test system: SF-268 CNS
SF-295 CNS = test system: SF-295 CNS
UACC-257 melanoma = test system: UACC-257 melanoma
M14 melanoma = test system: M14 melanoma
HCT-15 colon = test system: HCT-15 colon
HT29 colon = test system: HT29 colon
SNB-75 CNS = test system: SNB-75 CNS
SNB-19 CNS = test system: SNB-19 CNS
PC-3 prostate = test system: PC-3 prostate
SK-MEL-5 melanoma = test system: SK-MEL-5 melanoma
UACC-62 melanoma = test system: UACC-62 melanoma
LOX IMVI melanoma = test system: LOX IMVI melanoma
SK-MEL-28 melanoma = test system: SK-MEL-28 melanoma
RXF 393 renal = test system: RXF 393 renal
SF-539 CNS = test system: SF-539 CNS
U251 CNS = test system: U251 CNS

Measured: growth

Cc1cc(Nc2nc(N3CCOCC3)nc3ccccc23)n[nH]1
active: SNB-75 CNS -15.3%
inactive: DU-145 prostate 75.2% | K-562 leukemia 56.3% | MALME-3M melanoma 66.4% | MDA-MB-231 breast 84.9% | SF-268 CNS 63.8% | SF-295 CNS 73.4% | UACC-257 melanoma 76% | M14 melanoma 45.8% | HCT-15 colon 38.7% | HT29 colon 68.4% | SNB-19 CNS 93.2% | PC-3 prostate 59.9% | SK-MEL-5 melanoma 79.9% | UACC-62 melanoma 45.7% | LOX IMVI melanoma 63.3% | SK-MEL-28 melanoma 72.2%

CN1Cc2c(cc(CN3CCCCC3)n2C)C(c2ccc(Br)cc2)C1 (stereo not given)
active: UACC-62 melanoma -16.1%
inactive: DU-145 prostate 96.5% | K-562 leukemia 34.9% | MALME-3M melanoma 22.8% | RXF 393 renal 74.8% | SF-268 CNS 92.6% | SF-295 CNS 81.3% | SF-539 CNS 76.1% | UACC-257 melanoma 13.4% | M14 melanoma 14.1% | HCT-15 colon 67.7% | HT29 colon 49.6% | SNB-75 CNS 70.3% | U251 CNS 86.4% | PC-3 prostate 82.9% | SK-MEL-5 melanoma 61.2% | LOX IMVI melanoma 68.2% | SK-MEL-28 melanoma 54.3%

Cc1noc(C)c1-c1cc(O)cc(C(O)c2ccccc2)c1 (stereo not given)
active: SNB-75 CNS -13.2%
inactive: DU-145 prostate 87.5% | K-562 leukemia 42.1% | MALME-3M melanoma 60% | MDA-MB-231 breast 62.4% | SF-268 CNS 71.5% | SF-295 CNS 42.5% | SF-539 CNS 62.5% | UACC-257 melanoma 40.4% | HCT-15 colon 36.7% | HT29 colon 34.6% | SNB-19 CNS 52.7% | PC-3 prostate 48.4% | SK-MEL-5 melanoma 54.2% | UACC-62 melanoma 31.6% | LOX IMVI melanoma 27.3% | SK-MEL-28 melanoma 61.2%

COc1cccc(NC(=O)c2sc3nc4c(cc3c2N)CN(Cc2ccccc2)CC4)c1
inactive: DU-145 prostate 66.1% | K-562 leukemia 33.2% | MDA-MB-231 breast 62.5% | RXF 393 renal 49.3% | SF-268 CNS 42.9% | SF-295 CNS 49.6% | SF-539 CNS 30.5% | UACC-257 melanoma 61.2% | M14 melanoma 68.2% | HCT-15 colon 42.2% | HT29 colon 44.5% | PC-3 prostate 71.1% | SK-MEL-5 melanoma 62.6% | UACC-62 melanoma 35.1% | LOX IMVI melanoma 67.4% | SK-MEL-28 melanoma 76.8%

O=C(NC(Cc1ccccc1)C(=O)CCl)OCc1ccccc1 (stereo not given)
inactive: DU-145 prostate 93.5% | K-562 leukemia 13.7% | MALME-3M melanoma 72.4% | MDA-MB-231 breast 73.9% | SF-268 CNS 63.2% | SF-539 CNS 62.4% | UACC-257 melanoma 87.2% | M14 melanoma 80.1% | HCT-15 colon 58.6% | HT29 colon 53.6% | SNB-75 CNS 83.7% | SNB-19 CNS 82.2% | PC-3 prostate 67.5% | SK-MEL-5 melanoma 75.9% | UACC-62 melanoma 68% | SK-MEL-28 melanoma 85.8%
active: LOX IMVI melanoma -7.12%

COc1cccc(/C=C2/C(=O)N(Cc3ccco3)SC2=S)c1OC
inactive: DU-145 prostate 102% | K-562 leukemia 51.2% | MALME-3M melanoma 98.8% | MDA-MB-231 breast 100% | SF-268 CNS 99% | SF-539 CNS 102% | UACC-257 melanoma 89.6% | M14 melanoma 105% | HCT-15 colon 97.2% | HT29 colon 90.1% | SNB-75 CNS 71.8% | SNB-19 CNS 107% | PC-3 prostate 103% | SK-MEL-5 melanoma 97.5% | UACC-62 melanoma 93.8% | LOX IMVI melanoma 33.8% | SK-MEL-28 melanoma 101%

CCCCCCCCCCCCN1CCCC(C)C1 (stereo not given)
inactive: DU-145 prostate 95.2% | K-562 leukemia 19.2% | MALME-3M melanoma 107% | MDA-MB-231 breast 55.8% | SF-268 CNS 89.7% | SF-539 CNS 86.4% | UACC-257 melanoma 88.3% | M14 melanoma 82.7% | HCT-15 colon 61.8% | HT29 colon 24% | SNB-19 CNS 101% | PC-3 prostate 67.4% | SK-MEL-5 melanoma 68.4% | UACC-62 melanoma 108% | LOX IMVI melanoma 56.4% | SK-MEL-28 melanoma 90%

Cc1ccc(S(=O)(=O)N(CCc2ccc(Cl)cc2)S(=O)(=O)c2ccc(C)cc2)cc1
inactive: DU-145 prostate 105% | K-562 leukemia 70% | MALME-3M melanoma 93% | MDA-MB-231 breast 108% | SF-268 CNS 99.8% | SF-539 CNS 96.8% | UACC-257 melanoma 92.4% | M14 melanoma 106% | HCT-15 colon 94.5% | HT29 colon 86% | SNB-75 CNS 67.7% | SNB-19 CNS 94.6% | PC-3 prostate 85.9% | SK-MEL-5 melanoma 87.6% | UACC-62 melanoma 78.1% | LOX IMVI melanoma 92.4% | SK-MEL-28 melanoma 93.9%

CCN(CC)c1ccc(CNc2cc(C)nc3ccc(OC)cc23)cc1
active: K-562 leukemia -35.6% | MALME-3M melanoma -77.5% | HT29 colon 9.05%
inactive: DU-145 prostate 58.7% | RXF 393 renal 77% | SF-268 CNS 72.7% | SF-295 CNS 16.5% | SF-539 CNS 76% | UACC-257 melanoma 18.7% | M14 melanoma 48.8% | HCT-15 colon 79.1% | SNB-75 CNS 65.8% | U251 CNS 25% | PC-3 prostate 28.5% | SK-MEL-5 melanoma 39% | LOX IMVI melanoma 24.7% | SK-MEL-28 melanoma 96.6%

Cc1ccc(Nc2c(C(N)=O)cnc3ccc(-c4csc(N)n4)cc23)cc1
inactive: DU-145 prostate 103% | K-562 leukemia 113% | MDA-MB-231 breast 98.8% | RXF 393 renal 98.3% | SF-268 CNS 106% | SF-295 CNS 98.7% | SF-539 CNS 92% | UACC-257 melanoma 101% | M14 melanoma 98.6% | HCT-15 colon 98.7% | HT29 colon 103% | SNB-75 CNS 96.9% | SNB-19 CNS 102% | PC-3 prostate 97.6% | SK-MEL-5 melanoma 96.7% | UACC-62 melanoma 102% | LOX IMVI melanoma 96.2% | SK-MEL-28 melanoma 101%

Cc1ccc(C2CC3c4ccccc4C2C2CCCCN32)cc1 (stereo not given)
inactive: DU-145 prostate 108% | K-562 leukemia 72% | MALME-3M melanoma 85.6% | MDA-MB-231 breast 109% | SF-268 CNS 90.1% | SF-295 CNS 78.4% | SF-539 CNS 91.4% | UACC-257 melanoma 59.9% | HCT-15 colon 99.8% | HT29 colon 90.4% | SNB-75 CNS 69.9% | SNB-19 CNS 87.4% | PC-3 prostate 80% | SK-MEL-5 melanoma 76.4% | UACC-62 melanoma 99.3% | LOX IMVI melanoma 84.4% | SK-MEL-28 melanoma 96.4%

O=C(/C=C/c1ccc(B(O)O)cc1)/C=C/c1ccc(B(O)O)cc1
active: HCT-15 colon 8.01% | HT29 colon -8.22% | LOX IMVI melanoma -36.5%
inactive: DU-145 prostate 64.4% | K-562 leukemia 12.9% | MDA-MB-231 breast 38.6% | RXF 393 renal 10.2% | SF-268 CNS 59.2% | SF-295 CNS 89.8% | SF-539 CNS 21.6% | UACC-257 melanoma 51.9% | SNB-75 CNS 72.4% | SNB-19 CNS 69% | PC-3 prostate 57.1% | SK-MEL-5 melanoma 85.5% | UACC-62 melanoma 13% | SK-MEL-28 melanoma 86.7%

CC/C(=C(\c1ccccc1)c1ccc(OCCNC)cc1)c1ccccc1
active: DU-145 prostate -66.8% | K-562 leukemia -5.96% | MALME-3M melanoma -92.9% | RXF 393 renal -97.6% | SF-268 CNS 1.29% | SF-295 CNS -99.3% | SF-539 CNS -98% | UACC-257 melanoma -68.4% | HCT-15 colon -94.3% | HT29 colon -89.8% | SNB-75 CNS -81.7% | U251 CNS -80.3% | PC-3 prostate -67.6% | SK-MEL-5 melanoma -99.8% | UACC-62 melanoma -99.1% | LOX IMVI melanoma -100% | SK-MEL-28 melanoma -98.5%

O=C(Nc1cccc2c1C(=O)c1cccc(Nc3cccc4c3C(=O)c3cccc(NC(=O)c5ccccc5)c3C4=O)c1C2=O)c1ccccc1
inactive: DU-145 prostate 120% | K-562 leukemia 116% | MALME-3M melanoma 120% | RXF 393 renal 120% | SF-268 CNS 110% | SF-295 CNS 100% | SF-539 CNS 109% | UACC-257 melanoma 103% | M14 melanoma 104% | HCT-15 colon 110% | HT29 colon 124% | SNB-75 CNS 92.8% | U251 CNS 109% | PC-3 prostate 87.2% | LOX IMVI melanoma 98.1% | SK-MEL-28 melanoma 118%

Cc1cccc(NC(=O)c2sc3nc4c(cc3c2N)C(=O)CCC4)c1
active: DU-145 prostate 9.01% | SF-539 CNS -27.7%
inactive: K-562 leukemia 18.8% | MDA-MB-231 breast 36.6% | RXF 393 renal 22.7% | SF-268 CNS 64.8% | SF-295 CNS 20.6% | UACC-257 melanoma 76.3% | HCT-15 colon 28.9% | HT29 colon 11.7% | SNB-19 CNS 42.1% | PC-3 prostate 27.1% | SK-MEL-5 melanoma 22.8% | UACC-62 melanoma 22% | LOX IMVI melanoma 54.4% | SK-MEL-28 melanoma 62.2%

N=S(=O)(NC(=O)c1ccc(Cl)cc1Cl)c1ccc(Br)s1 (stereo not given)
inactive: DU-145 prostate 105% | K-562 leukemia 107% | MDA-MB-231 breast 98.2% | RXF 393 renal 91.7% | SF-268 CNS 99.8% | SF-295 CNS 89.6% | SF-539 CNS 91.7% | UACC-257 melanoma 98.2% | M14 melanoma 99.8% | HCT-15 colon 82.4% | HT29 colon 111% | SNB-75 CNS 108% | SNB-19 CNS 85.5% | PC-3 prostate 102% | SK-MEL-5 melanoma 94.7% | UACC-62 melanoma 112% | LOX IMVI melanoma 98.1% | SK-MEL-28 melanoma 111%

CCN(CC)CCCNc1cccc2c(SCc3ccccc3)ccnc12
active: DU-145 prostate -22.8% | K-562 leukemia -63% | MALME-3M melanoma -84.3% | M14 melanoma -47.4% | HT29 colon -33.1%
inactive: RXF 393 renal 88.4% | SF-268 CNS 23.9% | SF-295 CNS 61% | SF-539 CNS 81.4% | UACC-257 melanoma 88.1% | HCT-15 colon 81.1% | SNB-75 CNS 87.1% | U251 CNS 48.6% | PC-3 prostate 17.7% | LOX IMVI melanoma 24% | SK-MEL-28 melanoma 108%

CCN(CC)CC(C)(C)C(=O)/C=C/c1ccccc1
active: DU-145 prostate 8.96% | K-562 leukemia 6.77% | LOX IMVI melanoma -2.72%
inactive: MALME-3M melanoma 37.4% | RXF 393 renal 30.3% | SF-268 CNS 91.3% | SF-295 CNS 87.6% | SF-539 CNS 28.8% | UACC-257 melanoma 65.9% | M14 melanoma 31.9% | HCT-15 colon 21.2% | HT29 colon 49% | SNB-75 CNS 81.6% | U251 CNS 86.4% | PC-3 prostate 69% | SK-MEL-5 melanoma 81.9% | UACC-62 melanoma 39.8% | SK-MEL-28 melanoma 67.8%
